Measurements published in the supplement of paper PMC10849652.
Of roughly 8,800 targets only a part is listed; those with a hit were picked by preference. About 0.5% of all pairs of compound and target were hits.

What follows are targets tested with C1=CC2=C(C=CC(=C2)/C=C\3/C(=O)NC(=NCC4=CC=CS4)S3)N=C1 (assay: log2 fold change, soluble protein after heating vs DMSO (PISA); higher = thermal stabilisation; K562 lysate, 10 uM; active = over 0.2 and 3.5 SD of the protein, either way, in both replicates (recomputed)).
Outline: (§1)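 Following dounce homogenisation of K562 pellets in PBS pH 7.4 with 1 mM MgCl2, crude extract at 1 mg/mL protein was incubated for 30 min with 10 μM compound. Aliquots were then heated for 3 min over 48°C-58°C and pooled, NP-40 was added to 0.5% at 4°C, and soluble protein was recovered as the supernatant at 21,000xg for 90 min. Channel-sum-equalised TMTpro 16plex LC-MS/MS quantified this protein. Each value, from duplicates, is a log-two fold change in thermal stability relative to solvent controls.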

UniProt Q8WV92, sequence (Q8WV92 whole entry, looked up): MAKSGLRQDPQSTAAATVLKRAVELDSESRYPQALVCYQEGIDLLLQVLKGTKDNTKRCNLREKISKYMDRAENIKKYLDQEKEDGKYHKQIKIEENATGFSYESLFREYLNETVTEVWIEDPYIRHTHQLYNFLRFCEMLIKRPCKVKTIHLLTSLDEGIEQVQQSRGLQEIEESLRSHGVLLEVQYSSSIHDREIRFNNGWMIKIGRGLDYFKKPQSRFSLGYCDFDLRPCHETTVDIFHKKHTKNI
UniProt Q9UBU8, sequence (Q9UBU8 whole entry, looked up): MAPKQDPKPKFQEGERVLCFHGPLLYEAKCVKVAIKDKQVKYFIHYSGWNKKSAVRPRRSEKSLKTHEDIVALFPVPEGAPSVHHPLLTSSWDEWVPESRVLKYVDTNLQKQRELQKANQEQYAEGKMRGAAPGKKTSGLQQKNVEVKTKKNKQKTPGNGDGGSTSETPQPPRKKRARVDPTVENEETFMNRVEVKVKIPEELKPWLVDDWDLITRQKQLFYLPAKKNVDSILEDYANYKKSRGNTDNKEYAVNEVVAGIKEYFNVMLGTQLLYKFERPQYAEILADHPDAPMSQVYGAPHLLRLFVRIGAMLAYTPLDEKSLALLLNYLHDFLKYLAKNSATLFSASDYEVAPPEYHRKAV
UniProt Q9BV79, sequence (Q9BV79 whole entry, looked up): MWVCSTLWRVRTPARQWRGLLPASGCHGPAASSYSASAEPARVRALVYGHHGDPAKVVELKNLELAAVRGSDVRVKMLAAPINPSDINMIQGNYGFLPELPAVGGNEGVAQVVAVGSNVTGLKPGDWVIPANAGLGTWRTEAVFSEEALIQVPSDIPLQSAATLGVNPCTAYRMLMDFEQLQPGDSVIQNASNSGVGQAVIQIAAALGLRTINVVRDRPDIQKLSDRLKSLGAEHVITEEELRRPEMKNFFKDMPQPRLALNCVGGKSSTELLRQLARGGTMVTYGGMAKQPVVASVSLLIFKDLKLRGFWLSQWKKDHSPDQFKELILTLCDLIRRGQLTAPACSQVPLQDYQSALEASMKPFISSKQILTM
UniProt O00629, sequence (O00629 whole entry, looked up): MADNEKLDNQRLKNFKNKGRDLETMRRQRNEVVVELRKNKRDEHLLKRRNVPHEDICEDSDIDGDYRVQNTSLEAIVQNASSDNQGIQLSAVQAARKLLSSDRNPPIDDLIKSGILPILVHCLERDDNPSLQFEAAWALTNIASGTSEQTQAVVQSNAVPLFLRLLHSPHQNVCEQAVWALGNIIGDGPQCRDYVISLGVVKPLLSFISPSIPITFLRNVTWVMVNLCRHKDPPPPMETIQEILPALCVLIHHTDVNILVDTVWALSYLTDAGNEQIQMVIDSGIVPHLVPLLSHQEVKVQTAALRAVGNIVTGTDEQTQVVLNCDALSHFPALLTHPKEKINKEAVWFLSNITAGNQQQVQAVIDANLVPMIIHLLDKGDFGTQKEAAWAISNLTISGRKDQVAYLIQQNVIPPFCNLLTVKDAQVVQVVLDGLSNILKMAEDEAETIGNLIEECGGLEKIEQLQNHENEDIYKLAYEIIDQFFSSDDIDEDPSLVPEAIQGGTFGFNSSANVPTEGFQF
UniProt P49916, sequence (P49916 whole entry, looked up): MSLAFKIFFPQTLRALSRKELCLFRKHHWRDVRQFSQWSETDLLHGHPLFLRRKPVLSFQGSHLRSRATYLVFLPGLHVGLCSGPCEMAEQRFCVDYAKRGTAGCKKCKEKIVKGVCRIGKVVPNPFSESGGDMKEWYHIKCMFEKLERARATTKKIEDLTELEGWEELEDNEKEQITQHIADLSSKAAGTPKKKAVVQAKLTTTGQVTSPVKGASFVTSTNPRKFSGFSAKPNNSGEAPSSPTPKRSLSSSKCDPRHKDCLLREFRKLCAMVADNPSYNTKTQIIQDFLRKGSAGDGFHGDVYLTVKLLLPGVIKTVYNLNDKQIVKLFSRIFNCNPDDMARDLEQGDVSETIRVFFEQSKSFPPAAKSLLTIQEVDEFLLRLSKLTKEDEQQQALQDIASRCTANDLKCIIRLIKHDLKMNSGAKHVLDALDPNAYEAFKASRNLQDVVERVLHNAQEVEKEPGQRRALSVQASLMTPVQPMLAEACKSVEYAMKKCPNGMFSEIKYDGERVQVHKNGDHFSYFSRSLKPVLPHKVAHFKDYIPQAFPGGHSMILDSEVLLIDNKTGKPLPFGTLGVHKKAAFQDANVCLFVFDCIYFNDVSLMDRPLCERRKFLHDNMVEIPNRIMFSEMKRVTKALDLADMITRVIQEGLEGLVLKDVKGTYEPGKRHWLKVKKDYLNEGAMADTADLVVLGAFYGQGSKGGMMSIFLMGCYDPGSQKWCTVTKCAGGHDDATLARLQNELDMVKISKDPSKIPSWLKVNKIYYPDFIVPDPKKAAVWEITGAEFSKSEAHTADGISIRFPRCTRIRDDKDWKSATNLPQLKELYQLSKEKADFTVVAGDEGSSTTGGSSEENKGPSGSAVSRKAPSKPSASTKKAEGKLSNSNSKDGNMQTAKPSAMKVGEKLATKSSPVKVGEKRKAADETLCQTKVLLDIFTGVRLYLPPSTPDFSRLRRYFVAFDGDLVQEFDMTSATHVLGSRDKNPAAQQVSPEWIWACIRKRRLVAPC
UniProt P27816, sequence (P27816 whole entry, looked up): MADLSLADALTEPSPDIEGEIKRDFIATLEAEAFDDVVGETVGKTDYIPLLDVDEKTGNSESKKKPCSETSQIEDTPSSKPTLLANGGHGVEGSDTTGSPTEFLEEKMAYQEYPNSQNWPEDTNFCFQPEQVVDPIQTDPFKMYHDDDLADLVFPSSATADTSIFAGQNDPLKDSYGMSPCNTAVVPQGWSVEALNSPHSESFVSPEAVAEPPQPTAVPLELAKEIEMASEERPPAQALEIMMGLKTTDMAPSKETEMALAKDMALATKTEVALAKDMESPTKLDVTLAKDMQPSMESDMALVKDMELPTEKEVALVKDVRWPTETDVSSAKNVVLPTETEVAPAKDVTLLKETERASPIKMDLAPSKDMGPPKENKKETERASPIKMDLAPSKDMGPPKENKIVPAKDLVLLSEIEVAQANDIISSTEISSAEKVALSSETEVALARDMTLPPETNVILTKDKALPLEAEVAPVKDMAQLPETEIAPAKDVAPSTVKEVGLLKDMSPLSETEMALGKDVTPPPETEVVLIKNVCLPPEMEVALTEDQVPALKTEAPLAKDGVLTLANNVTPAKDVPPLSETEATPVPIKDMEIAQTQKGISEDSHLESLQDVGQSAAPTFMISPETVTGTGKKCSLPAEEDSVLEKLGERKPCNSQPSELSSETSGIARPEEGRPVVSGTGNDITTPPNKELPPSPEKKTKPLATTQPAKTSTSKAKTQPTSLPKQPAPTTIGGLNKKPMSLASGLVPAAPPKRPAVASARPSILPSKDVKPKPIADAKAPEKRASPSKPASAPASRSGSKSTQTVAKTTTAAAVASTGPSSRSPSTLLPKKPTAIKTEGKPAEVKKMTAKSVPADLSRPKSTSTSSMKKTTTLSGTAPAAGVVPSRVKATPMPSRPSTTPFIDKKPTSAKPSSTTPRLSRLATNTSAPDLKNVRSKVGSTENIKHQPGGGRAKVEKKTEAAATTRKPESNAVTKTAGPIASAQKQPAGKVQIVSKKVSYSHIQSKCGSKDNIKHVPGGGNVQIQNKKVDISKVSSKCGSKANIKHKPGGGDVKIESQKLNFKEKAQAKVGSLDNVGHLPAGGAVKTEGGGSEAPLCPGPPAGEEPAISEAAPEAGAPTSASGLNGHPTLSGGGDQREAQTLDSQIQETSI
UniProt Q7Z3D4, sequence (Q7Z3D4 whole entry, looked up): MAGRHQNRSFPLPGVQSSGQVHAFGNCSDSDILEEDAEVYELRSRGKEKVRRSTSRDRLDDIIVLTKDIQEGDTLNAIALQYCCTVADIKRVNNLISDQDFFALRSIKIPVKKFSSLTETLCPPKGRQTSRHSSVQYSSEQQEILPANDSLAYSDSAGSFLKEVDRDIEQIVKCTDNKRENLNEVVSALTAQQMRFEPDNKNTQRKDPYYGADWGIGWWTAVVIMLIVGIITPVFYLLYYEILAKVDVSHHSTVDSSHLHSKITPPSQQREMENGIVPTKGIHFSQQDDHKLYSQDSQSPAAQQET
UniProt Q15031, sequence (Q15031 whole entry, looked up): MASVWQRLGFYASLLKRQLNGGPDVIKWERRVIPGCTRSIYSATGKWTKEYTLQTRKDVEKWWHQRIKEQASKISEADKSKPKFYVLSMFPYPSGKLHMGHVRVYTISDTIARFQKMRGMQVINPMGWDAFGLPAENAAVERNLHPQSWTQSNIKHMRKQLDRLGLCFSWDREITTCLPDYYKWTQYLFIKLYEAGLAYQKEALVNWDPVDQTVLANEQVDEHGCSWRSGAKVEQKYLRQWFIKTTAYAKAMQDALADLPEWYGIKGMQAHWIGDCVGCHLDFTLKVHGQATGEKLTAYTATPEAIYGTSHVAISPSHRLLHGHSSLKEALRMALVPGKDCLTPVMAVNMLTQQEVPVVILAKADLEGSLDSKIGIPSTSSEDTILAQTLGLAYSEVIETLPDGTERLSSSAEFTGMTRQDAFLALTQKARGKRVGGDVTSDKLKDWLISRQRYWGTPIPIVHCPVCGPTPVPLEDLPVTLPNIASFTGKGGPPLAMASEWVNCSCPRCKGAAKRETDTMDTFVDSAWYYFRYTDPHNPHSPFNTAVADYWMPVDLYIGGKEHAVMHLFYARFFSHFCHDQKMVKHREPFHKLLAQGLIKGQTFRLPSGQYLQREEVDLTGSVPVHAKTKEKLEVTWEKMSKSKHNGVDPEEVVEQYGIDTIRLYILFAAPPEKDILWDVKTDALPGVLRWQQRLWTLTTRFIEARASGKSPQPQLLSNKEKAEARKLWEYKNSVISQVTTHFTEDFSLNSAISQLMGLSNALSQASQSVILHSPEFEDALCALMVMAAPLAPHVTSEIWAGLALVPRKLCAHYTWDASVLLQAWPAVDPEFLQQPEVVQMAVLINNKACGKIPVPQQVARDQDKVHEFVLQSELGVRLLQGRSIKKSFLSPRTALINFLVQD

log2 fold change, inactive:
MLST8 (UniProt Q9BVC4) 0.015
MIPEP (UniProt Q99797) 0.021
LSS (UniProt P48449) 0.053
LIG3 (UniProt P49916) 0.009
LSG1 (UniProt Q9H089) -0.136
MFF isoform 2 (UniProt Q9GZY8) -0.009
LIG4 (UniProt P49917) 0.028
MICU2 (UniProt Q8IYU8) -0.024
MAP7D3 (UniProt Q8IWC1) 0.052
LARS2 (UniProt Q15031) -0.012
LUC7L (UniProt Q9NQ29) 0.015
MED8 isoform 2 (UniProt Q96G25) 0.021
MAP4 (UniProt P27816) -0.003
MITD1 (UniProt Q8WV92) 0.021
MIF4GD isoform 3 (UniProt A9UHW6) 0.028
LRCH3 (UniProt Q96II8) -0.013
MLH1 (UniProt P40692) 0.012
MAP4 (UniProt E7EVA0) 0.045
MBOAT2 (UniProt Q6ZWT7) -0.022
LYSMD3 (UniProt Q7Z3D4) 0.069
KPNA4 (UniProt O00629) 0.022
LYN (UniProt P07948) -0.011
KPNA2 (UniProt P52292) 0.005
MICB, A0A140T979 -0.07
KIF26A (UniProt Q9ULI4) 0.012
MORF4L1 isoform 2 (UniProt Q9UBU8) -0.027
LBR (UniProt Q14739) -0.021
MAP11 (UniProt Q8WVR3) 0.006
KNSTRN (UniProt Q9Y448) 0.006
KNL1 (UniProt Q8NG31) 0
MAST4 (UniProt O15021) 0.027
LTN1 isoform 3 (UniProt O94822) -0.005
MECR (UniProt Q9BV79) -0.028
MAP4K2 (UniProt Q12851) -0.195
MAPK8 isoform 3 (UniProt P45983) -0.064
MPZL1 (UniProt O95297) 0.003
MRPL28 (UniProt Q13084) 0.011
KRI1 (UniProt Q8N9T8) -0.1
MPP1 (UniProt Q00013) -0.008

The targets below were run with C1=CC2=NC=CN=C2C=C1/C=C/3\C(=O)NC(=O)S3 in the same assay as above.
Outline: as §1

log2 fold change, inactive:
MLST8 (UniProt Q9BVC4) 0.012
MIPEP (UniProt Q99797) 0.019
LSS (UniProt P48449) -0.005
LIG3 (UniProt P49916) -0.006
LSG1 (UniProt Q9H089) -0.021
MFF isoform 2 (UniProt Q9GZY8) -0.014
LIG4 (UniProt P49917) 0.002
MICU2 (UniProt Q8IYU8) -0.011
MAP7D3 (UniProt Q8IWC1) -0.023
LARS2 (UniProt Q15031) -0.041
LUC7L (UniProt Q9NQ29) -0.067
MED8 isoform 2 (UniProt Q96G25) 0.027
MAP4 (UniProt P27816) -0.001
MITD1 (UniProt Q8WV92) 0.014
MIF4GD isoform 3 (UniProt A9UHW6) -0.073
LRCH3 (UniProt Q96II8) 0.001
MLH1 (UniProt P40692) -0.079
MAP4 (UniProt E7EVA0) -0.072
MBOAT2 (UniProt Q6ZWT7) -0.036
LYSMD3 (UniProt Q7Z3D4) 0.05
KPNA4 (UniProt O00629) -0.014
LYN (UniProt P07948) -0.07
KPNA2 (UniProt P52292) 0.002
MICB, A0A140T979 -0.168
KIF26A (UniProt Q9ULI4) -0.022
MORF4L1 isoform 2 (UniProt Q9UBU8) -0.032
LBR (UniProt Q14739) -0.081
MAP11 (UniProt Q8WVR3) 0.061
KNSTRN (UniProt Q9Y448) -0.018
KNL1 (UniProt Q8NG31) -0.017
MAST4 (UniProt O15021) -0.044
LTN1 isoform 3 (UniProt O94822) 0.003
MECR (UniProt Q9BV79) 0.012
MAP4K2 (UniProt Q12851) 0.05
MAPK8 isoform 3 (UniProt P45983) -0.045
MPZL1 (UniProt O95297) -0.042
MRPL28 (UniProt Q13084) -0.074
KRI1 (UniProt Q8N9T8) -0.012
MPP1 (UniProt Q00013) -0.025
